Reference: article PMC5540273 (PLoS ONE, 2017)

system: SRMS; details: concentration: 1 μM, replicates: in singlicate; n = 1
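Note: KINOMEscan kinase panel screen.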

SMILES | %Inh
CC(=O)Nc1nc2cnc(Nc3cc(NC(=O)c4cccc(C5(C#N)CC5)c4Cl)ccc3C)nc2s1 | 0%
Cl.Cl.NCC(NC(=O)c1cc(-c2ccccc2)c(-c2ccnc3[nH]ccc23)s1)c1ccccc1 (stereo not drawn) [GSK1321561] | 0%
COc1cccc(C2=C(Nc3ccc(Cl)c(C(=O)O)c3)C(=O)NC2=O)c1 [SB-390769] | 100%
O=c1[nH]cc(-c2ccc(N3CCOCC3)cc2)c2sc(-c3cn[nH]c3)cc12 [GSK2276055] | 8%
Cn1cc(-c2ccc3c(c2)CCN3C(=O)Cc2cccc(F)c2)c2c(N)ncnc21 [GSK2603358] | 0%
CN1CCN(CCCNc2nccc(-c3c(-c4ccc(F)cc4)nn4cc(C(F)(F)F)ccc34)n2)CC1 [GW621581] | 0%
Cc1ccc(C(=O)Nc2ccc(Nc3ccnc4cc(-c5nccs5)ccc34)cc2O)cc1.Cl [GW494702] | 89%
CC(C)(C)c1ccc2nccc(Nc3cccc(O)c3)c2c1 [GW856795] | 0%
Nc1n[nH]c2cnc(-c3ccccc3)cc12 [SB-642124] | 0%
CCc1ccc(-c2ccc3c(c2)-c2c(cnn2C)S(=O)(=O)N3C)cc1 | 0%
O=C(Nc1n[nH]c2nc(-c3ccc(O)cc3)ccc12)C1CC1 [SB-710363] | 2%
CC(=O)N1CCN(c2ccc(Nc3nccc(-c4sc(C(C)C)nc4-c4cccc(NS(=O)(=O)c5cccc(Cl)c5)c4)n3)cn2)CC1 [GSK1660437] | 98.3%
